SW480 rerep: A quantitative high throughput screen for small molecules that induce DNA re-replication in SW480 colon adenocarcinoma cells. SW480 DNA re-replication, Hoechst DNA content imaging, 48 h. Potency, µM (doses to about 46.1 µM), for inactives: top-dose re-replication activation, most hits filed as activators. actives 1.8% (n = 340,000). AID 624297, 2012; further: % of control where 0% means no effect; nearly all actives have a fitted effect of over 55% in size
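Quantitative HTS format with DMSO vehicle controls; 48 hr drug incubation at 37 C, then 40 min Hoechst staining and scanning imager measurement at 405 nm excitation.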
PINK1 modulator: A Quantitative High throughput Screen to Identify Chemical Modulators of PINK1 Expression | PINK1 immunofluorescence, high-content cytometry, 24 h | actives 0.2% (n = 410,000) | Potency, µM (titrated, usually from 76.6 µM), for inactives: at the highest dose activation (PINK1 increase), actives largely listed as activators | AID 624263, 2012; active means well fitted activation curve with a large enough effect; inconclusive means small, poorly fitted or top-dose-only effect; cell line not stated here; further: % of control where 0% means no effect; nearly all actives have a fitted effect of over 65% in size
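Fluorescence from anti-PINK1 antibody, together with nuclear and cell stains, was scanned on a laser-scanning cytometer. Before staining, stable-line cells were incubated 24 hours with compounds at 5 concentrations; primary antibody 12 h at 10 degrees C.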
MCF10A rerep: A quantitative high throughput screen for small molecules that induce DNA re-replication in MCF 10a normal breast cells | MCF 10A DNA re-replication, Hoechst nuclear intensity, 48 h | Potency, µM (top dose mostly 46.1 µM), inactives show at the highest dose activity, positive = re-replication, usual class: activators | actives 2.9% (n = 350,000); further: % of control where 0% means no effect; nearly all actives have a fitted effect of over 50% in size
KB-V1 cytotox: qHTS assay for MDR1-selective chemotherapeutics: Primary screen using the drug-selected MDR subline cells KB-V1. Potency, µM (top dose mostly 46.1 µM), most hits filed as cytotoxic. actives 3.4% (n = 400,000). KB-V1 MDR cells viability, CellTiter-Glo, 72 h; further: on the % scale 0 is the no-effect control and ±100 the full control effect; nearly all actives have a fitted effect of over 60% in size
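Luminescent ATP read-out (CellTiter-Glo, 10 min) measures survival of drug-selected KB-V1 MDR cells after 72 h, 37 degrees C compound exposure. Medium: phenol-red-free DMEM, 10% FBS. Values from fitted concentration-response curves.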
TSG101-PTAP inh: qHTS Assay for Iinhibitors of HIV-1 Budding by Blocking the Interaction of PTAP/TSG101. Fluorescence polarization, FITC-PTAP peptide / Tsg101 binding. Potency, µM (highest dose often 115 µM), for inactives: top-dose activity change, negative = inhibition, actives largely listed as inhibitors. 340,000 tested, under 10 active. AID 493005, 2010; active means well fitted inhibition curve with a large enough effect in the main read-out, with a control signal flat, not every such curve was filed as active; inconclusive means small, poorly fitted or top-dose-only effect, or effect the other way, or a change in a side signal; inactive means no such curve, though single readings can be large or run the other way; further: % of control where 0% means no effect
Target sequence (Q99816 whole entry, looked up): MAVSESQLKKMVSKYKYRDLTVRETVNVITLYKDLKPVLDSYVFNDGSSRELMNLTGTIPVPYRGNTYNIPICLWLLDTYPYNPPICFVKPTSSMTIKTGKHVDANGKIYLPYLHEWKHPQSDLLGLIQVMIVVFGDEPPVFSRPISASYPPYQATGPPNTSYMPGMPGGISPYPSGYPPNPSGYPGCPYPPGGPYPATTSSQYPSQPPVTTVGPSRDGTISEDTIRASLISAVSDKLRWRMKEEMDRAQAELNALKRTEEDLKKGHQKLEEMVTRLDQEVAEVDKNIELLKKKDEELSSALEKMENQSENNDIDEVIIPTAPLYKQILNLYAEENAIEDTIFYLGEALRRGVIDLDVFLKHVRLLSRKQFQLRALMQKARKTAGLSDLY
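Fluorescence anisotropy tracks displacement of a FITC-tagged PTAP peptide (50 nM) from the Tsg101 binding domain (10 uM), following a 20 min room-temperature incubation at pH 7.5.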
KB-3-1 tox: qHTS assay for MDR1-selective chemotherapeutics: Primary screen using the parental adenocarcinoma cell KB-3-1 | KB-3-1 viability, CellTiter-Glo ATP luminescence, 72 h | actives 1.4% (n = 400,000) | Potency, µM (highest dose often 46.1 µM), usual class: cytotoxic; further: on the % scale 0 is the no-effect control and ±100 the full control effect; nearly all actives have a fitted effect of over 60% in size
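Cells are dispensed, compounds pinned in, plates held at 37 °C for 72 h, then CellTiter-Glo is added and luminescence read after 10 minutes. Cell line: parental KB-3-1 in phenol-red-free DMEM, 10% FBS.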
* hit, by the source's call; i = inactive; ? = inconclusive; · = no result given; [ ] = dose if it differs, or a comment. Hits are enriched below; roughly 6.8% of the tested compounds scored in any of these assays. Unless noted, the call rests on the fitted dose curve; in most records, active means well fitted curve in the direction sought with a large enough effect; inconclusive means small, poorly fitted or top-dose-only effect, or another doubt; inactive means no such curve, though single readings can be large; an effect the other way counts as inactive or inconclusive. Potency means the concentration at half of the fitted maximal effect.

SMILES	SW480 rerep	PINK1 modulator	MCF10A rerep	KB-V1 cytotox	TSG101-PTAP inh	KB-3-1 tox
CCOC(=O)c1c(-c2cccs2)csc1NC(=O)c1ccncc1	-3%	4%	?	i	-4%	i
CCOC(=O)c1[nH]c(C)c(CCC(=O)Nc2ccc(C(C)=O)cc2)c1C	·	0%	·	?	·	i
COc1ccc(OC)c2[nH]c(=O)c(CCNC(=O)c3ccc(S(=O)(=O)N4CCCCC4)cc3)cc12	-2%	3%	4%	8.2µM*	-2%	i
CCc1ccccc1NC(=O)C(C)n1c(=O)cc(C)c2c(C)nn(-c3ccccc3)c21 (stereo not drawn)	·	2%	·	i	·	i
CCN(CC)CCNC(=O)c1ccc2c(c1NCCO)C(=O)c1ccccc1C2=O	?	-1%	-1%	7.3µM*	-8%	?
CCn1c(C(=O)NCc2ccccc2)cc2sc(Cl)cc21	·	-1%	·	i	·	i
CCOc1ccc(CC(=O)Nc2ccc3c(c2)N(C)C(=O)c2ccccc2S3)cc1OCC	·	4%	·	i	·	i
COC(=O)C1=CN(c2ccc3c(c2)OCO3)C(N)=C(C#N)C1c1cccc(F)c1 (stereo not drawn)	·	·	·	3.7µM*	·	2.3µM*
CSc1nc(Cl)c(Cc2ccc(OC(C)C)cc2)c(N2CCOCC2)n1	-1%	1%	24%	?	2%	9.2µM*
O=C(CSc1nnc(-c2ccccc2)o1)Nc1ccccc1F	0%	2%	0%	?	-2%	i
Cc1nn2c(-c3ccccc3)ccnc2c1-c1ccccc1	19%	5%	?	15µM*	-3%	i
CC(=O)N1CCN(C(=O)CSc2ncnc3sc(C)c(C)c23)CC1	-1%	-1%	-4%	15µM*	-1%	?
COc1ccc(NC(=O)N2CCN(S(=O)(=O)c3ccc4c(ccn4C)c3)CC2)c(OC)c1	·	-1%	·	?	·	i
Cc1ccc(C(=O)CSC2=C(C#N)C(c3ccco3)C3=C(CCCC3=O)N2)cc1 (stereo not drawn)	5.8µM*	11%[38.3 µM]	8.2µM*	8.2µM*	1%	?
CC1CCN(CC[S-])CC1.O.O.[Cl][Pt]	·	0%	·	?	·	13µM*
Cc1ccccc1NC(=S)N(CCCN1CCC(C)CC1)Cc1ccco1	4%	-1%	-2%	i	-1%	i
CC(C)(C)c1ccc(S(=O)(=O)Nc2cccc(C3OCCCO3)c2)cc1	-3%	6%	-1%	15µM*	1%	i
CCc1ccc(S(=O)(=O)/N=C2\C=C(Nc3ccc(O)cc3)C(=O)c3ccccc32)cc1	5.8µM*	-1%	3.7µM*	?	0%	2.9µM*
CN(C)CCNC(=O)c1ccc(COc2ccc(Cl)cc2Cl)cc1	?	20%[38.3 µM]	?	18µM*	-2%	?
C/C(=N\Nc1nc(N2CCOCC2)nc(N2CCOCC2)n1)c1cccs1	15%	-1%	12%	i	-5%	i
COc1cc(/C=C2\CCCc3c2nc2ccccc2c3C(=O)O)cc(OC)c1O	26µM*	-1%	-2%	i	-7%	i
O=C(Nc1ccccc1N1CCOCC1)c1cc(-c2ccncc2)nc2ccccc12	8%	1%	18%	18µM*	-1%	i
OC1(c2cccnc2)CCN(Cc2ccc3c(c2)CN(Cc2ccsc2)CCO3)CC1	·	0%	·	·	·	·
Cc1cc2oc(C(=O)Nc3cccc(-c4nc5ccccc5o4)c3)c(C)c2cc1C	·	6%	·	i	·	i
CCOC(=O)N1CCc2c(sc(NCc3ccc(N(C)C)cc3)c2C(=O)Nc2ccc(OC)cc2)C1	·	1%	·	·	·	·
SMILES	SW480 rerep	PINK1 modulator	MCF10A rerep	KB-V1 cytotox	TSG101-PTAP inh	KB-3-1 tox
CCc1cc2c(COC(=O)c3cccc(NS(C)(=O)=O)c3)cc(=O)oc2cc1O	28%	-2%	9.2µM*	i	-2%	i
Cc1cc(-c2nn(-c3ccccc3F)cc2CN2CCN(c3ccccn3)CC2)c(C)s1	-33%[1.84 µM]	9%	?	16µM*	0%	i
CCc1cccc(C)c1NC(=O)CSc1nnc(-c2cc3cc(Br)ccc3o2)n1CC	?	-2%	?	21µM*	-2%	?
Cc1ccc(-c2nn3c(C)nnc3c3ccccc23)cc1S(=O)(=O)NC(C)(C)CO	0%	5%	11µM*	i	-1%	i
O=C(NC1CCC(n2cc(C(=O)NC3CC3)nn2)CC1)C(=O)c1ccccc1 (stereo not drawn)	·	0%	·	·	·	·
Cc1ccc(NC(=O)CN(C)C(=O)Cn2ncc(Cl)c(Cl)c2=O)cc1	?	-1%	3.3µM*	?	0%	?
CCOC(=O)c1[nH]c(C)c(CCC(=O)Nc2cc(Cl)c(OC)cc2OC)c1C	·	2%	·	?	·	i
Cn1nnnc1SCCCNCc1ccccc1OCc1ccc(F)cc1	·	0%	·	?	·	i
CC(=O)N1CCc2cc(Br)cc(S(=O)(=O)N3CCC(C(=O)Nc4cccc(C)c4C)CC3)c21	·	1%	·	i	·	?
O=C(NCCc1ccc2c(c1)OCCO2)c1cc(F)cc(F)c1	4%	0%	0%	12µM*	-1%	?
COc1ccc2cc(C#N)c(SCC(=O)OCc3ccccc3)nc2c1	·	1%	·	i	·	?
Cc1cc(C)nc(N(C#N)CCOc2ccc(Cl)cc2)n1	-5%[9.22 µM]	1%	?	i	-1%	i
O=C(CN1C2CCCC1CC(NC(=O)c1ccccc1)C2)Nc1nccs1 (stereo not drawn)	-2%	1%	1%	2.3µM*	-1%	i
COc1cccc(OC)c1C(=O)Nc1cccc(-c2nc3cc(C)cc(C)c3o2)c1	·	1%	·	?	·	i
C=CCOc1ccc(CN(C)C(=O)c2ccc(CNS(=O)(=O)c3ccc(C)c(C)c3)cc2)cc1	-9%	1%	?	?	-1%	13µM*
CO[C@]12C[C@@H](COC(=O)c3cncc(Br)c3)CN(C)[C@@H]1Cc1cn(C)c3cccc2c13	-14%	·	1%[9.22 µM]	·	·	·
Cc1cc(NC(=O)c2cccc(S(=O)(=O)N3c4ccccc4CC3C)c2)no1 (stereo not drawn)	?	-1%	14%	i	-2%	i
Cc1ccnc(SCCn2c(N3CCCCC3)nc3c2c(=O)n(C)c(=O)n3C)n1	-10%	4%	-1%	18µM*	-1%	i
CC12CCC(=O)C=C1CCC1C2C(O)CC2(C)C(c3csc(N)n3)CCC12 (stereo not drawn)	6%	-3%	?	?	-4%	i
COc1ccccc1NC(=O)CSc1nnc2c(n1)[nH]c1ccccc12	·	5%	·	12µM*	·	i
Cc1oc(-c2ccc(Cl)cc2)nc1CN1CCCC(C(=O)NCCCN2CCOCC2)C1 (stereo not drawn)	11%	12%	?	18µM*	-3%	?
